PubChem BioAssay (EPA / NIEHS)
The source made the active and inactive calls. Rule for the calls: active = hit-call score of the fitted dose curve at least 0.9, where 1 is the maximum; inactive = score below 0.9.

How the values were obtained:
Settings in all cases: mRNA level, 48 h; actives raise or lower the signal
HGF (gene 3082) = assay: LTEA_HepaRG_HGF: Life Technologies and Expression Analysis (LTEA) Assay for Hepatocyte Growth Facto (HGF) using HepaRG (AID 2283505)
Procedure, shortened: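 HepaRG, 48 h dosing, 8-pt half-log series from 100 uM in 0.5% DMSO, duplicates. Readout: TaqMan qRT-PCR of HGF mRNA, housekeeping-normalized; bidirectional curve fit vs DMSO baseline.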

[1] = read-out: Insulin Like Growth Factor 1 (IGF1), IGF1 (gene 3479); assay: LTEA_HepaRG_IGF1: Life Technologies and Expression Analysis (LTEA) Assay for Insulin Like Growth Factor 1 (IGF1) using HepaRG (AID 2283506)
Procedure, shortened: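 Differentiated human HepaRG cells were dosed for 48 h in serum-free induction medium with 0.5% DMSO, eight half-log concentrations up to 100 uM, in duplicate. IGF1 mRNA was quantified by qRT-PCR normalized to ACTB, GAPDH, POLR2A; bidirectional fitting versus DMSO.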

[2] = read-out: Intercellular Adhesion Molecule 1 (ICAM1), ICAM1 (gene 3383); assay: LTEA_HepaRG_ICAM1: Life Technologies and Expression Analysis (LTEA) Assay for Intercellular Adhesion Molecule 1 (ICAM1) using HepaRG (AID 2283507)
Procedure, shortened: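 HepaRG, 48 h exposure, 8-pt half-log series from 100 uM, 0.5% DMSO vehicle, duplicates. Readout: TaqMan qRT-PCR mRNA, housekeeping-normalized (ACTB/GAPDH/POLR2A). Bidirectional curve fit vs DMSO baseline.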

[3] = read-out: Insulin-like growth factor-binding protein 1 (IGFBP1), IGFBP1 (gene 3484); assay: LTEA_HepaRG_IGFBP1: Life Technologies and Expression Analysis (LTEA) Assay for Insulin-like growth factor-binding protein 1 (IGFBP1) using HepaRG (AID 2283508)
Procedure, shortened: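 qRT-PCR mRNA read-out (TaqMan, Fluidigm array), normalised to three housekeeping genes; HepaRG cells, 48 h exposure, 8-pt half-log series from 100 uM, 0.5% DMSO vehicle; bidirectional curve fit vs DMSO baseline.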

[4] = read-out: Potassium channel subfamily K member 1 (KCNK1), KCNK1 (gene 3775); assay: LTEA_HepaRG_KCNK1: Life Technologies and Expression Analysis (LTEA) Assay for Potassium channel subfamily K member 1 (KCNK1) using HepaRG (AID 2283511)
Procedure, shortened: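 Differentiated human HepaRG cells in serum-free induction medium were exposed in duplicate for 48 h to 8 half-log concentrations up to 100 uM in 0.5% DMSO. KCNK1 mRNA was measured by TaqMan qRT-PCR, normalized to ACTB, GAPDH and POLR2A, and fitted bidirectionally versus DMSO.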

[5] = read-out: Keratin 19 (KRT19), KRT19 (gene 3880); assay: LTEA_HepaRG_KRT19: Life Technologies and Expression Analysis (LTEA) Assay for Keratin 19 (KRT19) using HepaRG (AID 2283512)
Procedure, shortened: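 HepaRG, 48 h chemical exposure, 8-pt half-log CRC from 100 uM, 0.5% DMSO vehicle, duplicates. Readout: TaqMan qRT-PCR of KRT19 mRNA, housekeeping-normalized (ACTB/GAPDH/POLR2A). Bidirectional fit vs DMSO baseline.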

[6] = read-out: JUN Transcription Factor, JUN (gene 3725); assay: LTEA_HepaRG_JUN: Life Technologies and Expression Analysis (LTEA) Assay for JUN Transcription Factor using HepaRG (AID 2283513)
Procedure, shortened: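 Differentiated HepaRG cells were exposed to chemicals for 48 h in serum-free induction medium, 8 concentrations from 100 uM in half-log steps, 0.5% DMSO vehicle, in duplicate. JUN mRNA was quantified by TaqMan qRT-PCR, normalized to ACTB, GAPDH, POLR2A.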

[7] = read-out: Lipase C (LIPC), LIPC (gene 3990); assay: LTEA_HepaRG_LIPC: Life Technologies and Expression Analysis (LTEA) Assay for Lipase C (LIPC) using HepaRG (AID 2283514)
Procedure, shortened: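 Differentiated human HepaRG cells in serum-free induction medium were exposed in duplicate for 48 h to eight concentrations (top 100 uM, half-log steps, 0.5% DMSO). LIPC mRNA was quantified by TaqMan qRT-PCR, normalized to ACTB, GAPDH and POLR2A, with bidirectional fitting versus DMSO.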

[8] = read-out: Lipoprotein lipase (LPL), LPL (gene 4023); assay: LTEA_HepaRG_LPL: Life Technologies and Expression Analysis (LTEA) Assay for Lipoprotein lipase (LPL) using HepaRG (AID 2283515)
Procedure, shortened: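 Differentiated human HepaRG cells in serum-free induction medium were exposed in duplicate for 48 h to eight half-log concentrations (top 100 uM) in 0.5% DMSO. LPL mRNA was quantified by TaqMan qRT-PCR, normalized to ACTB, GAPDH and POLR2A.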

[9] = read-out: MicroRNA 122 (MIR122), gene 406906; assay: LTEA_HepaRG_MIR122: Life Technologies and Expression Analysis (LTEA) Assay for MicroRNA 122 (MIR122) using HepaRG (AID 2283516); note: the transcript read is the microRNA miR-122
Procedure, shortened: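 Differentiated human HepaRG cells were exposed 48 h in serum-free induction medium to eight half-log concentrations (top 100 uM, 0.5% DMSO). Transcript level was measured by TaqMan qRT-PCR, normalized to ACTB, GAPDH and POLR2A, and fitted bidirectionally versus DMSO.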

[10] = read-out: matrix metalloproteinase-10 (MMP10), MMP10 (gene 4319); assay: LTEA_HepaRG_MMP10: Life Technologies and Expression Analysis (LTEA) Assay for matrix metalloproteinase-10 (MMP10) using HepaRG (AID 2283517)
Procedure, shortened: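 HepaRG, collagen I, ~100,000 cells/well; serum-free induction medium; 48 h exposure, duplicate, 8-pt half-log to 100 uM, 0.5% DMSO. Readout: TaqMan qRT-PCR, normalized to ACTB/GAPDH/POLR2A; bidirectional fit vs DMSO.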

MYC, MYC (gene 4609) = assay: LTEA_HepaRG_MYC: Life Technologies and Expression Analysis (LTEA) Assay for MYC using HepaRG (AID 2283518)
Procedure, shortened: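 qRT-PCR read-out of MYC transcript (Fluidigm TaqMan, housekeeping-normalized) after 48 h chemical exposure of HepaRG cells; eight concentrations, top 100 uM, half-log steps. Bidirectional curve fitting against 0.5% DMSO vehicle baseline.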

[11] = read-out: Paternally Expressed 10 (PEG10), PEG10 (gene 23089); assay: LTEA_HepaRG_PEG10: Life Technologies and Expression Analysis (LTEA) Assay for Paternally Expressed 10 (PEG10) using HepaRG (AID 2283520)
Procedure, shortened: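 Differentiated HepaRG cells, plated 48 h then switched to serum-free induction medium, were exposed in duplicate for 48 h to eight half-log concentrations topping at 100 uM in 0.5% DMSO. PEG10 mRNA was quantified by TaqMan qRT-PCR, normalised to ACTB, GAPDH and POLR2A.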

[12] = read-out: Nuclear factor NF-kappa-B p105 subunit (Homo sapiens) (UniProt P19838); assay: LTEA_HepaRG_NFKB1: Life Technologies and Expression Analysis (LTEA) Assay for Nuclear Factor Kappa B Subunit 1 (NFKB1) using HepaRG (AID 2283521);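 note: TaqMan qRT-PCR transcript normalised to ACTB GAPDH and POLR2A housekeeping genes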
Procedure, shortened: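 Differentiated human HepaRG cells were exposed for 48 h in serum-free induction medium to eight concentrations (top 100 uM, half-log steps, 0.5% DMSO), in duplicate. NFKB1 mRNA was measured by TaqMan qRT-PCR, normalized to ACTB/GAPDH/POLR2A, and fitted bidirectionally against DMSO.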

[13] = read-out: Protein phosphatase 2A (PPP2R4), PTPA (gene 5524); assay: LTEA_HepaRG_PPP2R4: Life Technologies and Expression Analysis (LTEA) Assay for Protein phosphatase 2A (PPP2R4) using HepaRG (AID 2283522)
Procedure, shortened: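 Differentiated HepaRG cells in serum-free induction medium were exposed in duplicate for 48 h to eight concentrations, top 100 uM with half-log dilutions, in 0.5% DMSO. PPP2R4 mRNA was quantified by TaqMan qRT-PCR, normalized to ACTB, GAPDH and POLR2A.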

[14] = read-out: Phosphatase and tensin (PTEN), PTEN (gene 5728); assay: LTEA_HepaRG_PTEN: Life Technologies and Expression Analysis (LTEA) Assay for Phosphatase and tensin (PTEN) using HepaRG (AID 2283523)
Procedure, shortened: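 Differentiated human HepaRG cells, plated 48 h then switched to serum-free induction medium, were exposed in duplicate for 48 h to eight half-log concentrations up to 100 uM in 0.5% DMSO. PTEN mRNA measured by TaqMan qRT-PCR, normalized to ACTB/GAPDH/POLR2A, bidirectional fit versus DMSO.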

[15] = read-out: solute carrier (SLC22A1), SLC22A1 (gene 6580); assay: LTEA_HepaRG_SLC22A1: Life Technologies and Expression Analysis (LTEA) Assay for solute carrier (SLC22A1) using HepaRG (AID 2283524)
Procedure, shortened: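 Human HepaRG cells were plated 48 h, switched to serum-free induction medium, then exposed in duplicate for 48 h to 8-point half-log series from 100 uM in 0.5% DMSO. SLC22A1 mRNA measured by qRT-PCR, normalized to ACTB/GAPDH/POLR2A, fitted bidirectionally versus DMSO.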

[16] = read-out: Interleukin 6 (IL6), IL6 (gene 3569); assay: LTEA_HepaRG_IL6: Life Technologies and Expression Analysis (LTEA) Assay for Interleukin 6 (IL6) using HepaRG (AID 2283509)
Procedure, shortened: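 Differentiated human HepaRG cells, plated 48 h then switched to serum-free induction medium, were exposed in duplicate for 48 h to eight half-log concentrations up to 100 uM in 0.5% DMSO. IL6 mRNA measured by qRT-PCR, normalized to ACTB/GAPDH/POLR2A.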

[17] = read-out: Interleukin 6 Receptor (IL6R), IL6R (gene 3570); assay: LTEA_HepaRG_IL6R: Life Technologies and Expression Analysis (LTEA) Assay for Interleukin 6 Receptor (IL6R) using HepaRG (AID 2283510)
Procedure, shortened: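 Differentiated human HepaRG cells, plated 48 h then switched to serum-free induction medium, were dosed in duplicate for 48 h at eight half-log concentrations up to 100 uM in 0.5% DMSO. IL6R mRNA quantified by qRT-PCR, normalized to ACTB/GAPDH/POLR2A; bidirectional fit versus DMSO.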

[18] = read-out: matrix metalloproteinase-3 (MMP3), MMP3 (gene 4314); assay: LTEA_HepaRG_MMP3: Life Technologies and Expression Analysis (LTEA) Assay for matrix metalloproteinase-3 (MMP3) using HepaRG (AID 2283519)
Procedure, shortened: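 Differentiated human HepaRG cells, plated 48 h on collagen I, were exposed in duplicate for 48 h in serum-free induction medium to eight half-log concentrations up to 100 uM in 0.5% DMSO. MMP3 mRNA was quantified by TaqMan qRT-PCR, normalised to ACTB, GAPDH and POLR2A.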

Measured: AC50

Nuclear factor NF-kappa-B p105 subunit (Homo sapiens), sequence (P19838 whole entry, looked up): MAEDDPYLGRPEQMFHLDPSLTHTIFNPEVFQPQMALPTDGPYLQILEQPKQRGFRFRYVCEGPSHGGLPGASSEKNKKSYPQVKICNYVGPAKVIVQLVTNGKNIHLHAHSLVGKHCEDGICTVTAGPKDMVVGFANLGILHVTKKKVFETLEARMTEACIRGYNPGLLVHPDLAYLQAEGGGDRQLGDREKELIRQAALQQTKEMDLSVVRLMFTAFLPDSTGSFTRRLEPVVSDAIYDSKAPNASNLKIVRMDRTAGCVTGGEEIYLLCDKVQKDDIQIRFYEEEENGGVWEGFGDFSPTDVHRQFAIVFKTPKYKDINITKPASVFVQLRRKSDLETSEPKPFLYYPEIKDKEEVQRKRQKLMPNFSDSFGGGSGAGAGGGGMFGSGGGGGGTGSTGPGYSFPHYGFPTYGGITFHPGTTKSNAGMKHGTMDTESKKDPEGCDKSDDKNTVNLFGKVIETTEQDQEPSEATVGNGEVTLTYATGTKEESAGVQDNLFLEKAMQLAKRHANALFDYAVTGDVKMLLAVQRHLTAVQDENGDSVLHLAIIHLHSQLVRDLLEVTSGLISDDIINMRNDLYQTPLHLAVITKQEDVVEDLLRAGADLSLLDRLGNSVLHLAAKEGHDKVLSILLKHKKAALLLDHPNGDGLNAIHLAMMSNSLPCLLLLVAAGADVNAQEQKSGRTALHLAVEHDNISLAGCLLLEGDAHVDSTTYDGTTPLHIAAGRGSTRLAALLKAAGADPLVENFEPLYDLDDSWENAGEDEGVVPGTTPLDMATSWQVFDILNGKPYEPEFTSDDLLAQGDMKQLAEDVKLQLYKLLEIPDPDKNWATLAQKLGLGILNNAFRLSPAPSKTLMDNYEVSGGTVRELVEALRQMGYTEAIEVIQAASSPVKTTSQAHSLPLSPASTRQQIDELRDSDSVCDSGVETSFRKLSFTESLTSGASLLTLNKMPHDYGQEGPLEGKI

CCOCCO
not listed: [16] | [17] | [18]
inactive: all other assays above

CCNc1ccccc1
not listed: HGF (gene 3082) | [8]
inactive: all other assays above

CC(O)CN(CCN(CC(C)O)CC(C)O)CC(C)O (stereo unspecified)
active: [13] 12.5 µM
not listed: [8] | [16] | [17]
inactive: all other assays above

COc1ccc(-n2nc(C(F)F)cc2-c2ccc(S(C)=O)cc2)cc1 (stereo unspecified)
not listed: HGF (gene 3082) | [8] | [18]
inactive: all other assays above

C[C@](N)(Cc1ccc(O)c(O)c1)C(=O)O
not listed: HGF (gene 3082) | [8] | [18]
inactive: all other assays above

Clc1nc(Cl)c(Cl)c(Cl)c1Cl
not listed: [8] | [16] | [18]
inactive: all other assays above

Cc1ccc(S(=O)(=O)O)cc1C
not listed: [12] | [16] | [18]
inactive: all other assays above

CC(=O)c1ccc2c(c1)[C@H](NC(=O)c1ccc(F)cc1)[C@@H](O)C(C)(C)O2
not listed: [12] | [16] | [17]
inactive: all other assays above

CNS(=O)(=O)c1cc(C(=O)N2CCC(CCN3C4CCC3CC(n3c(C)nc5ccccc53)C4)(c3cccc(F)c3)CC2)c(Cl)cc1F (stereo unspecified)
active: [1] 16.3 µM | [2] 26.4 µM | [3] 30.5 µM | [5] 18.3 µM | [7] 30.1 µM | [8] 18.2 µM | [9] 18.8 µM | MYC, MYC (gene 4609) 26.1 µM | [11] 13.3 µM | [15] 18.8 µM
inactive: HGF (gene 3082) | [4] | [6] | [10] | [18] | [12] | [13] | [14]

CC(=O)OC[C@H]1O[C@@](COC(C)=O)(O[C@H]2O[C@H](COC(C)=O)[C@@H](OC(C)=O)[C@H](OC(C)=O)[C@H]2OC(C)=O)[C@@H](OC(C)=O)[C@@H]1OC(C)=O
not listed: [12] | [16] | [17]
inactive: all other assays above

C1N2CN3CN1CN(C2)C3
not listed: HGF (gene 3082) | [8]
inactive: all other assays above

Oc1ccc2c(c1)-c1ccccc1C2
active: [5] 25 µM | MYC, MYC (gene 4609) 33.3 µM
not listed: [8] | [12] | [16]
inactive: all other assays above

O=P(OC(CCl)CCl)(OC(CCl)CCl)OC(CCl)CCl
inactive: [4] | [6] | [10] | [14]
active: [1] 50 µM | [2] 84.1 µM | [3] 62.7 µM | [16] 79.6 µM | [5] 50 µM | [7] 65.3 µM | [8] 91.3 µM | [9] 59.6 µM | MYC, MYC (gene 4609) 82.9 µM | [18] 23.3 µM | [11] 12.7 µM | [13] 85.3 µM | [15] 75.2 µM

O=C(O)c1cc(N=Nc2ccc(S(=O)(=O)Nc3ccccn3)cc2)ccc1O
not listed: [3] | [8] | [16]
inactive: all other assays above
